# A selection: hits, their analogues and other compounds. The true share with any hit is near 3.9%.
# HT1080-NT tox = kills 2HG-producing HT-1080-NT fibrosarcoma cells | actives 1.6% (n = 360,000) | Potency, µM (doses to about 46.1 µM), hits mostly cytotoxic | AID 686970 | HT-1080-NT fibrosarcoma viability, CellTiter-Glo ATP luminescence, 48 h;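 also: NT is the 2HG producing partner of a matched IDH1 knockdown line; nearly all actives have a fitted effect of over 55% in size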
#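 Fibrosarcoma NT cells, 750 per well in 5% FBS RPMI, were exposed to compound for 48 hours. Viability: CellTiter-Glo luminescence.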
# HepG2 viability = HepG2 cytotoxicity, counter-screen for TGF-b inhibitors; HepG2 CAGA-GFP viability, ATP luminescence, 18 h; actives 0.76% (n = 410,000); Potency, µM (highest dose often 46.1 µM), hits mostly cytotoxic
#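 CellTiter-Glo luminescence gave cytotoxicity after 18 hours at 37 degrees C. The cells were HepG2 CAGA-GFP in 1% FBS DMEM, stimulated with 500 pg/mL TGF-beta after compound addition. %Activity was normalised to no-cell wells (complete cell-killing) and DMSO (no toxicity), and curves were fitted and classified.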
# ATXN2 expr inh = ATXN2 expression inhibition; HEK-293 ATXN2-luciferase reporter, luminescence, 24 h; Potency, µM (top dose mostly 57 µM), actives largely listed as inhibitors; actives 0.72% (n = 360,000); AID 1745845; also: nearly all actives have a fitted effect of over 55% in size
#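 ATXN2-luciferase reporter cells (luciferase flanked by upstream and downstream ATXN2 gene portions) were treated 24 h at 37 °C with compounds at up to 57 uM. SteadyGlo luminescence gave expression; GF-AFC fluorescence gave viability.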
# HT1080 IDH1KD tx = HT-1080 IDH1 knockdown cell toxicity (counter line); actives 2% (n = 360,000); Potency, µM (titrated, usually from 46.1 µM), actives largely listed as cytotoxic; HT-1080 IDH1 knockdown viability, ATP luminescence, 48 h; AID 686971
#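 After a 2 h attachment period, IDH1KD HT-1080 cells took pin-transferred compound for 48 h at 37 °C; ATP-based luminescence after 10 min room-temperature reagent incubation reported viability.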
# ATXN viability = viability counter-screen for ATXN expression inhibitors; actives 0.49% (n = 400,000); S2 cells (HEK-293 line with an ATXN2-luciferase reporter) viability, CellTiter-Fluor protease fluorescence, 24 h; Potency, µM (titrated, usually from 56.7 µM), hits mostly cytotoxic; AID 651635; also: nearly all actives have a fitted effect of over 40% in size
# TGFb inhibitor = blocks TGF-b signaling; HepG2 CAGA-GFP TGF-b/SMAD3 reporter, GFP fluorescence, 18 h; TGF-beta stimulated, 500 pg/mL final; Potency, µM (titrated, usually from 46.1 µM), usual class: inhibitors; actives 1.2% (n = 410,000); also: nearly all actives have a fitted effect of over 65% in size
#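 Smad-responsive CAGA-GFP expression was quantified in HEPG2 cells exposed to compounds and 500 pg/mL final TGF-beta for 18 h at 37 degrees C; unstimulated wells defined full inhibition.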
# Hits are given with their value; . = inactive; ? = inconclusive; / = no result shown; ! = a repeat was not active; [ ] = another dose, or the depositor's remark. Calls follow the shape of the dose curve; as a rule, active = well fitted curve in the direction sought with a large enough effect; inconclusive = small, poorly fitted or top-dose-only effect, or another doubt; inactive = no such curve, though single readings can be large; an effect the other way counts as inactive or inconclusive.
SMILES,HT1080-NT tox,HepG2 viability,ATXN2 expr inh,HT1080 IDH1KD tx,ATXN viability,TGFb inhibitor
Cc1ccc(S(=O)(=O)CC(=O)Nc2sc3c(c2C#N)CCCC3)cc1,/,.,/,/,/,?
O=C(O)C1CCN(Cc2cnn(-c3ccccc3)c2-n2cccc2)CC1,.,.,.,.,.,.
O=S(=O)(c1ccc(-c2csc(=Nc3ccc(OC(F)(F)Cl)cc3)n2CCCO)cc1)N1CCCC1,/,.,/,/,/,3.5µM
COc1ccc(NC(=O)CSC2=C(C#N)C(c3ccco3)C3=C(CCCC3=O)N2)c(OC)c1 (stereo not given),.,.,.,.,.,.
Cc1ccc2c(CNCc3ccccc3)cc(=O)oc2c1,5.2µM,.,?,8.2µM,.,.
COc1cc(/C=C/C(=O)c2ccc(Cl)s2)cc(OC)c1O,?,.,?,11µM,?,?
COC(=O)c1sccc1S(=O)(=O)N1CCC(n2c(CC3CCCC3)nc3cccnc32)CC1,/,/,/,/,.,/
CCOc1ccc(Br)cc1C1C(C(=O)OC)=C(N)Oc2cc(N(C)C)ccc21 (stereo not given),12µM,.,.,15µM,.,?
CC1=C(c2ccc(C)cc2)S(=O)(=O)N(Cc2ccc(C(=O)Nc3ccc(C)c(F)c3)cc2)C1=O,/,.,.,/,.,?
FC(F)(F)c1ccccc1Cc1c(C2CCCCC2)nc2ccc(Cl)cn12,?,.,?,?,18µM,?
COc1ccc(CCNC(=O)CCc2cc(OC)c(OC)c(OC)c2)cc1,.,.,/,.,?,.
CCCCN1C2=NC(c3ccccc3)CN2c2ccccc21 (stereo not given),.,6.3µM,.,.,.,.
COc1ccccc1Nc1nnc(SCC(=O)Nc2nc(-c3ccc(F)cc3)cs2)s1,23µM,.,/,?,?,?
CCCN1C(=O)c2ccccc2NC1c1ccc(OC)c(COc2cccc(C)c2C)c1 (stereo not given),/,.,/,/,/,.
C=CCN1c2ccc(Br)cc2C(=O)CS1(=O)=O,.,.,.,.,.,?
COc1cc(C(C[N+](=O)[O-])c2c(N)n(C)c(=O)n(C)c2=O)ccc1O (stereo not given),?,.,?,21µM,?,?
Nc1ccccc1O,20.6µM,15.8µM,.,18.4µM,.,?
Oc1ccccc1-c1cc(C(F)(F)C(F)F)[nH]n1,?,.,.,.[9.24 µM],.,11.2µM
O=C(NCCc1ccccc1)c1ccc2c(c1)N(Cc1ccc(Cl)cc1)C(=O)c1ccccc1S2(=O)=O,/,.,.,/,.,.
Cc1ccc([C@H]2C[C@@H](O)[C@H](n3cc(C4CC4)nn3)CN2CC2CCCCC2)cc1,.,.,.,.,.,.
CN(/N=C/c1cc(Br)cc(Br)c1O)c1cccc(C(F)(F)F)n1,?,3.2µM,?,?,/,?
COc1ccccc1N1CCN(C(=O)NCc2ccc(Cl)cc2)CC1,.,.,.,.,.,.
CCCc1sc(N/N=C/c2ccccn2)nc1-c1ccc(Br)cc1,3.5µM,.,2.8µM,2.8µM,/,?
CC(C)c1ccc(S(=O)(=O)c2cnc(SCC(=O)Nc3ccc4c(c3)OCCO4)[nH]c2=O)cc1,/,.,.,/,.,.
CC1CCN(CCCCOc2ccc([N+](=O)[O-])cc2)CC1,.,.,.,.,.,.
SMILES,HT1080-NT tox,HepG2 viability,ATXN2 expr inh,HT1080 IDH1KD tx,ATXN viability,TGFb inhibitor
Clc1ccccc1OCc1nnc(-c2ccccc2Br)o1,.,.,.,.,.,.
Cc1ccc(C(=O)NCCc2nnc3n2CCN(C(=O)c2ccnc(Cl)c2)CC3)cc1,/,/,/,/,.,/
Cc1cccc(NC2=C/C(=N/S(=O)(=O)c3cccs3)c3ccccc3C2=O)c1,4.6µM,.,?,3.3µM,?,?
CC(=O)Nc1ccc(NC(=O)CSc2nccn2Cc2ccc3c(c2)OCO3)cc1,/,.,/,/,/,?
Cc1c(C(=O)NCCN2CCC(c3ccccc3)CC2)cnn1-c1nccc(-c2cccs2)n1,/,/,/,/,28µM,/
Cc1ccc(-c2csc3ncnc(Sc4nnnn4C4CC4)c23)cc1,/,.,/,/,/,.
C/C=C1\COC(C(=O)NCc2ccncc2)(C(F)(F)F)C=C1C=C1CCCCC1 (stereo not given),.,.,.,.,.,10µM
CCOc1ccc(C(=O)NCC(c2ccco2)S(=O)(=O)c2ccc(C)cc2)cc1 (stereo not given),/,.,/,/,/,.
CN(C)c1ccc(/C=C/N2C=CCc3c2ccc2ccccc32)cc1,/,.,/,/,/,7.1µM
O=C(Nc1nc2ccccc2s1)c1ccc([N+](=O)[O-])o1,?,.,/,.,?,?
Cc1ccc(CN2CCOc3ccc(C(C)(O)COc4ccccc4)cc3C2)o1 (stereo not given),/,/,/,/,.,/
CCN(CC)c1ccc(NC(=O)Cn2cc3c(n2)CCCC3)c(C)c1,/,.,.,/,.,.
O=C(c1nn2c(C(F)(F)F)cc(-c3ccco3)nc2c1Br)N1CCCc2ccccc21,23µM,.,.,10µM,?,.
Cc1cccc(C(=O)N[C@H](C(=O)Nc2nc3ccccc3[nH]2)C(C)C)c1,5.8µM,.,?,5.8µM,?,?
Fc1cccc(/C=N/Nc2nccnc2Cl)c1,12µM,.,.,15µM,.,.
Cc1cccc(N2CCN(C(=O)c3ccc(Cl)c(S(=O)(=O)NCc4ccco4)c3)CC2)c1C,?,.,?,16µM,?,.
Cc1ccc(NC(=O)CN(C)C(=O)Cn2ncc(Cl)c(Cl)c2=O)cc1,?,.,?,21µM,/,?
Cc1cc(Cl)c(OCCCNCc2ccccc2)c(Br)c1,.,10µM,?,.,?,?
O=S(=O)(CCSc1ccccn1)c1nc2ccccc2s1,20µM,10µM,?,7.9µM,/,8.9µM
COc1ccccc1-c1nn2c(-c3cc(C)[nH]n3)nnc2s1,/,.,/,/,/,.
CCOC(=O)c1c(NC(=O)CSc2cn(CCNC(=O)c3ccc(OC)cc3)c3ccccc23)sc2c1CCC2,/,.,.,/,.,?
O=C(Nc1nnc(Cc2ccc(Cl)cc2)s1)C1CCN(C(=O)c2ccco2)CC1,/,.,/,/,/,?
CN(C)[C@@H](CCOc1cccc2ccccc12)c1ccccc1,/,/,31.6µM!,/,?,/
Cn1nnnc1N=N/C(=N/Nc1ccccc1)c1ccccc1,?,.,2.5µM,7.3µM,8.9µM,.
CC(C)CN(C(=O)COC(=O)CSc1ccccc1F)c1c(N)n(Cc2ccccc2)c(=O)[nH]c1=O,.,.,.,.,.,?
Cc1ccc(NS(=O)(=O)c2ccc3[nH]c4c(c3c2)CCCCCC4)cc1C,/,.,.,/,?,?
